Experimental data: PubChem BioAssay (Tox21)
Records with an inconclusive call do not appear. The source made the active and inactive calls. Unless noted, the call rests on the fitted dose curve; in most records, active means well fitted curve in the direction sought with a large enough effect in the repeat runs; inconclusive means weak or mixed curves; inactive means no such curve, though single readings can be large; an effect the other way counts as inactive or inconclusive.

Legend:
[1] = qHTS assay for small molecule agonists of the p53 signaling pathway (AID 651631; calls by dose curve; further: nearly all actives have a fitted effect of over 15% in size)
In short: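 Stably transfected HCT-116 cells (beta-lactamase behind p53 response elements) get compounds after a 5 h settling period; 16 h later at 37 °C, FRET substrate is loaded and fluorescence read after 2 h.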

[2] = qHTS assay for small molecules that induce genotoxicity in human embryonic kidney cells expressing luciferase-tagged ATAD5 (AID 651632); further: nearly all actives have a fitted effect of over 15% in size
In short: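 HEK293T cells carrying a luciferase reporter tagged to ATAD5 were exposed to compound or DMSO vehicle for 16 hr at 37C, 5% CO2. Amplite was added, and after 30 min at room temperature luciferase activity was read as a marker of ATAD5 induction.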

[3] = qHTS assay for small molecule agonists of the p53 signaling pathway - cell viability (AID 651633; calls by dose curve;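 further: p53RE-bla HCT reporter cells with a stable beta-lactamase p53 reporter; series mostly up to about 83 µM; nearly all actives have a fitted effect of over 30% in size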)
In short: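 p53RE-bla cells, seeded at 4,000 per well and rested 5 h at 37 C/5% CO2, received compounds in DMSO for 16 h at 37 C. CellTiter-Glo was then added, and luminescence was read after 30 min at room temperature to gauge cytotoxicity.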

[4] = qHTS assay for small molecules that induce genotoxicity in human embryonic kidney cells expressing luciferase-tagged ATAD5 - cell viability (AID 651634; calls by dose curve; further: nearly all actives have a fitted effect of over 25% in size)
In short: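 HEK293T cells expressing luciferase-tagged ATAD5 were exposed to compound or DMSO for 15.5 hr at 37C, 5% CO2. Viability was then read as live-cell protease activity by CellTiter-Fluor fluorescence after 30 min at 37C.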

[5] = qHTS assay for small molecule disruptors of the mitochondrial membrane potential - cell viability (AID 720634; calls by dose curve;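 further: human HepG2 liver cancer cells; series mostly up to about 83 µM; nearly all actives have a fitted effect of over 20% in size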)
In short: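 HepG2 cells seeded overnight at 37 C, then exposed to compound or DMSO for 1 hr at 37 C, 5% CO2. m-MPI dye added, then CellTiter-Glo for 30 min at room temperature; viability read as ATP luminescence.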

[6] = qHTS assay for small molecule disruptors of the mitochondrial membrane potential (AID 720635)
In short: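 HepG2 cells (2,000/well) attached overnight at 37C, then took compound for 1 hr at 37C, 5% CO2. Mito-MPS dye was added for 30 min; fluorescence was read at 490/535 nm (monomers) and 540/590 nm (aggregates).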

[7] = qHTS assay to test for compound auto fluorescence at 590 nm (red) in HepG2 cells (AID 720674)
In short: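 Rose Bengal sodium served as the red fluorophore standard. HepG2 monolayers (overnight attachment, MEM with 10% FBS) were exposed to test compounds for 1 hr at 37 C and read at Ex 540/Em 590 nm.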

[8] = qHTS assay to test for compound auto fluorescence at 535 nm (green) in HepG2 cells (AID 720675)
[9] = qHTS assay to test for compound auto fluorescence at 460 nm (blue) in HEK293 cells (AID 720678)
In short: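 Auto fluorescence in the blue band was quantified as triamterene equivalency. HEK293 cells were seeded at 2,000/well, dosed after a 4-5 hr attachment, and kept overnight at 37C before the 405/460 nm reading.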

[10] = qHTS assay to test for compound auto fluorescence at 590 nm (red) in HEK293 cells (AID 720679)
In short: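 Autofluorescence equivalency to Rose Bengal sodium, 540/590nm, in HEK293 cells exposed overnight to 23 nL compound per well.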

[11] = qHTS assay to test for compound auto fluorescence at 535 nm (green) in HEK293 cells (AID 720680)
[12] = qHTS assay to test for compound auto fluorescence at 460 nm (blue) in HEK293 cell free culture (AID 720681)
In short: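 Test compounds were pinned into cell-free culture medium (DMEM with 10% FBS) and fluorescence was read directly at Ex/Em 405/460 nm. Signals were expressed as fluorescence equivalents of triamterene, with DMSO vehicle as control.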

[13] = qHTS assay to test for compound auto fluorescence at 535 nm (green) in HEK293 cell free culture (AID 720682)
In short: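 Using fluorescein as calibrant, autofluorescence was quantified at 485/535 nm in cell-free DMEM containing 10% FBS after pintool addition of compound or vehicle.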

[14] = qHTS assay to test for compound auto fluorescence at 590 nm (red) in HEK293 cell free culture (AID 720683)
In short: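 Tox21 10K library compounds were pinned into cell-free DMEM with 10% FBS and fluorescence was read at excitation 540 nm. Activity is expressed as Rose Bengal sodium equivalency.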

[15] = qHTS assay to test for compound auto fluorescence at 590 nm (red) in HepG2 cell free culture (AID 720684)
In short: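 Measured in medium alone (MEM containing 10% FBS) following pintool addition of compound; emission at 590 nm with 540 nm excitation, referenced to Rose Bengal sodium.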

[16] = qHTS assay to test for compound auto fluorescence at 460 nm (blue) in HepG2 cell free culture (AID 720685)
In short: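 Compound (23 nL) or DMSO pinned into cell-free MEM with 10% FBS; blue fluorescence read at 405/460 nm excitation/emission, expressed as auto-fluorescence equivalency to triamterene.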

[17] = qHTS assay to test for compound auto fluorescence at 535 nm (green) in HepG2 cell free culture (AID 720686)
[18] = qHTS assay to test for compound auto fluorescence at 460 nm (blue) in HepG2 cells (AID 720687)
In short: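 Cells (2,000/well in MEM with 10% FBS) attached overnight at 37 C, then were exposed to compound or DMSO for 1 hr at 37 C, 5% CO2. Fluorescence read at Ex/Em 405/460 nm, expressed as triamterene-equivalent signal.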

[19] = biological target: Glucocorticoid receptor (Homo sapiens) (UniProt P04150); experiment: qHTS assay to identify small molecule agonists of the glucocorticoid receptor (GR) signaling pathway (AID 720691; active means well fitted activation curve with a large enough effect in the signal ratio in the repeat runs, not every such curve was filed as active; the % refers to the signal ratio)
Chain of Glucocorticoid receptor (Homo sapiens) (P04150 whole entry, looked up): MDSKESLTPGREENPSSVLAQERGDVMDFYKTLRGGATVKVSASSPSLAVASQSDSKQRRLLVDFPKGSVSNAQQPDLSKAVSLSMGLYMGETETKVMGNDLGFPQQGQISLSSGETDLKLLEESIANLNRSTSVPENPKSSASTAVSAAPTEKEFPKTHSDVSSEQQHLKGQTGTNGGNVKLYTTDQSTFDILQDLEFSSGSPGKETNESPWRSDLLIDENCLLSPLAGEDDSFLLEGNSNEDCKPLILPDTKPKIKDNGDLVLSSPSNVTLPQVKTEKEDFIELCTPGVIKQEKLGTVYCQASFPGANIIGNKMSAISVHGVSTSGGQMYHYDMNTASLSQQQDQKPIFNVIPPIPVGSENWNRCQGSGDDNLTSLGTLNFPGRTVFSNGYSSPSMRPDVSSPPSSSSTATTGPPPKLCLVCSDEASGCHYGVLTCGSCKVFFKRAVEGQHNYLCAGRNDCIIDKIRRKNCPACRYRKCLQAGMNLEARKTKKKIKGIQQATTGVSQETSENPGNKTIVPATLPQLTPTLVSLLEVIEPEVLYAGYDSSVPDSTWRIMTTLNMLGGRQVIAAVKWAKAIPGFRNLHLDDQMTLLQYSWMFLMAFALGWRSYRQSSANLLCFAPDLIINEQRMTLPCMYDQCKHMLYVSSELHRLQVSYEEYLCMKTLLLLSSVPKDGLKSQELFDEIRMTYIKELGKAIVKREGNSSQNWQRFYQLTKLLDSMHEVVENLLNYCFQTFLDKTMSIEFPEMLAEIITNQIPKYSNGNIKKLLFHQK
In short: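 GR-bla HeLa cells (beta-lactamase reporter under glucocorticoid response element) were plated 4 h at 37 C/5% CO2, given compounds in DMSO, and incubated 18 h at 37 C. LiveBLAzer B/G FRET substrate was added for 2 h at room temperature, then fluorescence intensity read.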

[20] = biological target: Glucocorticoid receptor (Homo sapiens) (UniProt P04150); experiment: qHTS assay to identify small molecule antagonists of the glucocorticoid receptor (GR) signaling pathway (AID 720692; active means well fitted inhibition curve with a large enough effect in the signal ratio in the repeat runs, not every such curve was filed as active; the % refers to the signal ratio)
In short: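 GR-bla HeLa cells (beta-lactamase reporter under glucocorticoid response element) were pre-plated 4 h at 37 C, treated with compounds plus 5 nM dexamethasone (final) for 18 h, then read by LiveBLAzer B/G FRET fluorescence after 2 h.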

Measured: Potency

CCCc1ccc(O)c(OC)c1
inactive: [1] | [2] | [3] | [4] | [5] | [6] | [7] | [8] | [9] | [10] | [11] | [12] | [13] | [14] | [15] | [16] | [17] | [18] | [19] | [20]

C=CC(C)(CCC=C(C)C)OC(=O)C(C)C (stereo not given)
inactive: [1] | [2] | [3] | [4] | [5] | [6] | [7] | [8] | [9] | [10] | [11] | [12] | [13] | [14] | [15] | [16] | [18] | [19] | [20]

CCCCCCCCCCCCCC(=O)OCC
inactive: [1] | [2] | [3] | [4] | [5] | [6] | [7] | [8] | [9] | [10] | [11] | [12] | [13] | [14] | [15] | [16] | [18] | [19]

CC1(C)C(=O)C(C)(C)C1=O
inactive: [1] | [2] | [3] | [4] | [5] | [6] | [7] | [8] | [9] | [10] | [11] | [12] | [13] | [14] | [15] | [16] | [17] | [18]

CCCC(C)C(O)CC (stereo not given)
inactive: [1] | [2] | [3] | [4] | [5] | [6] | [7] | [8] | [9] | [10] | [11] | [12] | [13] | [14] | [15] | [16] | [17] | [18] | [19] | [20]

CC(C)c1cc(C(C)C)cc(C(C)C)c1
inactive: [1] | [2] | [3] | [4] | [5] | [6] | [7] | [8] | [9] | [10] | [11] | [12] | [13] | [14] | [15] | [16] | [17] | [18] | [19] | [20]

c1coc(Cn2cccc2)c1
inactive: [1] | [2] | [3] | [4] | [5] | [6] | [7] | [8] | [9] | [10] | [11] | [12] | [13] | [14] | [15] | [16] | [17] | [18] | [19] | [20]
